The target in assay [1] is ATP-dependent 6-phosphofructokinase (Trypanosoma brucei brucei) (UniProt O15648). Put plainly: qHTS Assay to Find Inhibitors of T. brucei phosphofructokinase: hit validation (AID 492961).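 Also: luminescence reports ADP formed as PFK phosphorylates fructose-6-phosphate with ATP; series mostly up to about 51 µM; % is scaled to controls: 0 for no effect and ±100 for the full control effect.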 In short, it runs like this:
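ADP-Glo luminescence read-out of ADP formed by 1.25 nM PFK from 0.1 mM ATP and 0.5 mM F6P (TEA pH 8.0, 45 min, RT). Compounds titrated; activity normalized to no-enzyme and full-enzyme controls.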
(In general: qHTS replaces the single test concentration by a dilution series.)

The nature of assay [2]: Validation screen for small molecules that induce genotoxicity in human embryonic kidney (HEK293T) cells expressing luciferase-tagged ELG1 (AID 493106). Also: 0% is about no effect. An outline of the steps: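 Cells were dispensed at 2,000 per well, then 23 nL compound or DMSO was pinned in. After 16 hr at 37 °C and 5% CO2, ONE-Glo reagent was added. Luciferase activity was measured following 30 min at room temperature.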

Assay [3] in a line: Nrf2 qHTS screen for inhibitors: Validation (AID 493153; active = well fitted inhibition curve with a large enough effect in the main read-out, with a control signal flat, not every such curve was filed as active). The conditions noted are these: Potency: luciferase luminescence; viability change: measured here: cytotoxicity max response. An outline of the steps:
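A549 ARE_Fluc, 5% FBS OPTI-MEM; cpd titration, 18-24 h, 37°C/5% CO2. Read 1: CellTiter-Fluor (Ex 405/Em 525), cytotox. Read 2: luciferase lum, Nrf2 activity.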

Assay [4] can be described thus: qHTS for Inhibitors of Cell Surface uPA Generation: Validation Assay (AID 493164).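 Also: RAW 264.7 macrophage cells exposed to compound for 18 h; 0% is about no effect.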 An outline of the steps:
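ATP-Lite luminescence read-out: ATP remains high when uPA activity-dependent LF translocation into the cytoplasm is blocked. RAW 264.7 cells, 18 h compound exposure at 37 C; 7-point titration, 2.45 nM to 38.3 uM final.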

Assay [5] has as its target Peptidyl-prolyl cis-trans isomerase NIMA-interacting 1 (Homo sapiens) (UniProt Q13526). Put plainly: qHTS Validation Assay to Find Inhibitors of Pin1 (AID 504536; active = well fitted inhibition curve with a large enough effect in the polarisation, with a control signal flat, not every such curve was filed as active; the % refers to the polarisation;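 also: 0% = full Pin1 enzyme wells and -100% = no-enzyme wells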). In short, it runs like this:
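Fluorescence polarization competition: compounds (titration) displace HiFluor-488-labeled Pin1-1b peptide from Pin1 (0.3 uM final) in pH 7.5 HEPES buffer with DTT, 10 min at room temperature; %Activity normalized to no-enzyme wells, curves fitted.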

The target of assay [6] is Phosphoglycerate kinase, glycosomal (Trypanosoma brucei brucei) (UniProt P07378). Put plainly: qHTS Validation Assay to Find Inhibitors of Phosphoglycerate Kinase (AID 504547).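 Also: control wells lack PGK and mark full inhibition.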 An outline of the steps: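 Luminescence end-point (Kinase-Glo Plus, 10 min) after a 60 min room-temperature coupled reaction. GAPDH at 100nM final supplies 1,3-BPG to PGK. Buffer: 100mM TEA pH 7.6, 5mM MgCl2, 0.01% Tween-20. Wells lacking PGK served as controls.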

For assay [7], the target named is phosphoglycerate mutase (Leishmania major) (UniProt Q4Q090). As to the kind of experiment: qHTS Validation Assay to Find Inhibitors of Phosphoglycerate Mutase (AID 504548). Also: series mostly up to about 58 µM; % is scaled to controls: 0 for no effect and ±100 for the full control effect. An outline of the steps:
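Lm PGAM 1.25nM final; 100 mM TEA pH 7.6, 5 mM MgCl2, 0.01% Tween-20; 45 min RT; Kinase-GloPlus, 10 min; end-point luminescence. Enzyme-free wells as negative controls.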

Assay [8] has as its target Ubiquitin carboxyl-terminal hydrolase 1 (Homo sapiens) (UniProt O94782). Put plainly: Inhibitors of USP1/UAF1: Pilot qHTS (AID 504865).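 Also: rhodamine fluorescence freed from ubiquitin-rhodamine substrate followed over time; top concentration of the series differs between compounds; % is scaled to controls: 0 for no effect and ±100 for the full control effect; nearly all actives have a fitted effect of over 35% in size.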 In short, it runs like this: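 USP1/UAF1 complex at 1 nM preincubated 15 min at room temperature with compound, then Ub-Rho substrate added at 150 nM final. Fluorescence (480/540 nm) read kinetically in 50 mM HEPES pH 7.8, 0.5 mM EDTA, 1 mM TCEP, 0.1 mg/ml BSA, 0.01% Tween-20.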

Assay [9] can be described thus: qHTS for Inhibitors of ATXN expression: Validation of Cytotoxic Assay (AID 588349). Also: potency is read from the fitted curve at half-maximal effect. An outline of the steps:
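Titrated compounds are added to cultured HEK293 cells, which are then held at 37 degrees C for 72 hr; loss of intracellular ATP, measured with CellTiter Glo, indicates toxicity.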

The nature of assay [10]: qHTS for Inhibitors of ATXN expression: Validation (AID 588378). Also: nearly all actives have a fitted effect of over 75% in size. Also: potency is read from the fitted curve at half-maximal effect. An outline of the steps: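 HEK293 cells carrying ATXN2-firefly luciferase reporter, treated with compound 24 h at 37 °C. Viability read first by CellTiter-Fluor (405/525 nm), then reporter expression by Bright-Glo luminescence; controls were a known ATXN2 expression inhibitor and a luciferase inhibitor.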
Assay [11] deals with ATPase family AAA domain-containing protein 5 (Homo sapiens) (UniProt Q96QE3). As to the kind of experiment: Validation screen for small molecules that inhibit ELG1-dependent DNA repair in human embryonic kidney (HEK293T) cells expressing luciferase-tagged ELG1 (AID 493107). Also: nearly all actives have a fitted effect of over 70% in size. Also: potency is read from the fitted curve at half-maximal effect. An outline of the steps: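 Cells are dispensed in 1536-well format, then 5-fluorouridine and compound are pinned in. After a 16 hr incubation at 37 °C and 5% CO2, ONE-Glo is added and luciferase measured on a CCD imager.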

For assay [12], the target named is Galactokinase (Homo sapiens) (UniProt P51570). As to the kind of experiment: qHTS Validation Assay for Inhibitors of Human Galactokinase (GALK) (AID 493189). Also: 0% is about no effect. In short, it runs like this:
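GALK (5 nM) with 35 uM ATP and 100 uM galactose in HEPES pH 8.0 with MgCl2, NaCl, DTT and BSA. Reaction ran 1 h at room temperature. Residual ATP read by Kinase-Glo Plus luminescence.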

A short description of assay [13]: Validation screen for small molecules that induce DNA re-replication in SW480 colon adenocarcinoma cells (AID 504364). Also: 0% is about no effect. In short, it runs like this:
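Image-based qHTS: compounds were incubated with SW480 cells for 48 hr, nuclei stained with Hoechst, and per-nucleus fluorescence intensity scanned to flag cells with excess DNA content.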

The target of assay [14] is DNA dC->dU-editing enzyme APOBEC-3G (Homo sapiens) (UniProt Q9HC16). Put plainly: qHTS for inhibitors of Vif-A3G interactions: Validation (AID 588379). Also: 0% is about no effect. An outline of the steps:
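Yellow fluorescence (Ex 488, Em 500-530) of Vif-coexpressing HeLa A3G-eYFP cells, scanned by Acumen cytometer, reports blocked A3G degradation. Cells plated at 700/well overnight at 37 deg C before compound addition, then a further overnight compound incubation at 37 deg C.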

For assay [15], the target named is Estrogen receptor (Homo sapiens) (UniProt P03372). As to the kind of experiment: qHTS assay for small molecule antagonists of estrogen receptor alpha signaling (AID 588513; active = well fitted curve in the direction sought with a large enough effect in the signal ratio, with a control signal flat, not every such curve was filed as active; the % refers to the signal ratio; also: % is scaled to controls: 0 for no effect and ±100 for the full control effect). In short, it runs like this:
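ER-alpha-UAS-bla GripTite HEK 293 cells in 2% charcoal/dextran-treated FBS medium; compounds titrated (1:2, duplicate), then stimulated with 0.5 nM 17-beta-estradiol for 18 h at 37C. CCF4 beta-lactamase fluorescence; Hill-fit IC50 and efficacy.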

The target is the same in assay [16]. Put plainly: qHTS assay for small molecule agonists of estrogen receptor alpha signaling (AID 588514; calls by dose curve;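 also: 0% = vehicle only and 100% = reference agonist; nearly all actives have a fitted effect of over 70% in size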). An outline of the steps:
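Efficacy is expressed against 20 nM 17-beta-estradiol (100%) and DMSO basal (0%); EC50 from Hill equation. Assay: beta-lactamase reporter in ER-alpha-UAS-bla HEK 293 cells, 18 h compound incubation, CCF4 detection.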

Assay [17] has as its target Bile acid receptor (Homo sapiens) (UniProt Q96RI1). Put plainly: qHTS assay for small molecule antagonists of farnesoid X receptor signaling (AID 588526; calls by dose curve; also: % is scaled to controls: 0 for no effect and ±100 for the full control effect). In short, it runs like this:
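Beta-lactamase reporter antagonist mode: HEK293T FXR-UAS-bla cells, titrated compound, CDCA stimulation, 16 h 37 C, CCF4 dye 2 h RT. Data normalized to CDCA 50 uM and DMSO; Hill-fit IC50.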

The target in assay [18] is Thyrotropin-releasing hormone receptor (Homo sapiens) (UniProt P34981). Put plainly: qHTS for Small Molecule Agonists and Allosteric Enhancers of Human TRH Receptor: Validation Screen for Agonists (AID 493127;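 active = calcium activation more than 3 SD above the typical response in the agonist read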;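 also: intracellular calcium rise by fluo-8 fluorescence before TRH EC20 addition; 0% is about no effect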). The conditions noted are these: TRH receptor agonist cell assay; at 2 µM; stronger effect = higher value. An outline of the steps:
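Compounds are added by online pintool to dye-loaded TRHR cells while fluorescence is recorded every second. A rise in calcium signal during the agonist read marks activation; a later 10 nM TRH addition (EC20) serves the separate enhancer mode.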

The target in assay [19] is Androgen receptor (Homo sapiens) (UniProt P10275). Put plainly: qHTS assay for small molecule agonists of androgen receptor signaling (AID 588515; active = well fitted curve in the direction sought with a large enough effect in the signal ratio, with a control signal flat; the % refers to the signal ratio; also: % is scaled to controls: 0 for no effect and ±100 for the full control effect). The conditions noted are these: AR-UAS-bla HEK293, beta-lactamase ratio, agonist 16 h; activation: stronger effect = higher value. In short, it runs like this: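 Stimulation of an AR-responsive β-lactamase reporter in GripTite HEK293 cells was measured after 16 h compound exposure at 37 °C, via CCF4 fluorescence after 2 h RT. EC50 from Hill fits, normalized to R1881 at 30 nM.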

For assay [20] the target is unchanged. As to the kind of experiment: qHTS assay for small molecule antagonists of androgen receptor signaling (AID 588516; active = well fitted curve in the direction sought with a large enough effect in the signal ratio, with a control signal flat, not every such curve was filed as active; the % refers to the signal ratio; also: % is scaled to controls: 0 for no effect and ±100 for the full control effect). An outline of the steps:
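AR-UAS-bla GripTite HEK 293 cells (2000/well) treated with compound titrations plus 10 nM R1881 for 16 h at 37C. Beta-lactamase read by CCF4 FRET (460/530 nm); IC50 from Hill fits, normalized to R1881 and DMSO control wells.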

Experimental findings from PubChem BioAssay (NCATS) are described below.

SMILES strings stand for the structures. Several values for one entry are separate records, joined by “and”; a condition that tells them apart may be missing. Equal entries are not always repeated. Results filed as inconclusive are left out. Activity calls are given as the source filed them. Unless noted, calls follow the shape of the dose curve; as a rule, active = well fitted curve in the direction sought with a large enough effect; inconclusive = small, poorly fitted or top-dose-only effect, or another doubt; inactive = no such curve, though single readings can be large; an effect the other way counts as inactive or inconclusive.

Sequence of Galactokinase (Homo sapiens) (P51570 whole entry, looked up): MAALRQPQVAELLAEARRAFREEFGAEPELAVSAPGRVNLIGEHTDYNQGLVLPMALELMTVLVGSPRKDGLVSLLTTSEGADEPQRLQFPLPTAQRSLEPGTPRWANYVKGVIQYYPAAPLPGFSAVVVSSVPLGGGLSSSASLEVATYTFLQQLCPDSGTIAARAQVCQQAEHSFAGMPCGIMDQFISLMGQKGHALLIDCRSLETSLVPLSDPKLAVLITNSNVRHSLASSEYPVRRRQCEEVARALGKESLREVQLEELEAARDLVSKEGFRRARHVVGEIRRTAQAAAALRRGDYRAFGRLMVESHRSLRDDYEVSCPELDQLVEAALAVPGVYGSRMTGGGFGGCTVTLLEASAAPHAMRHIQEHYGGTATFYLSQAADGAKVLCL
Sequence of Phosphoglycerate kinase, glycosomal (Trypanosoma brucei brucei) (P07378 whole entry, looked up): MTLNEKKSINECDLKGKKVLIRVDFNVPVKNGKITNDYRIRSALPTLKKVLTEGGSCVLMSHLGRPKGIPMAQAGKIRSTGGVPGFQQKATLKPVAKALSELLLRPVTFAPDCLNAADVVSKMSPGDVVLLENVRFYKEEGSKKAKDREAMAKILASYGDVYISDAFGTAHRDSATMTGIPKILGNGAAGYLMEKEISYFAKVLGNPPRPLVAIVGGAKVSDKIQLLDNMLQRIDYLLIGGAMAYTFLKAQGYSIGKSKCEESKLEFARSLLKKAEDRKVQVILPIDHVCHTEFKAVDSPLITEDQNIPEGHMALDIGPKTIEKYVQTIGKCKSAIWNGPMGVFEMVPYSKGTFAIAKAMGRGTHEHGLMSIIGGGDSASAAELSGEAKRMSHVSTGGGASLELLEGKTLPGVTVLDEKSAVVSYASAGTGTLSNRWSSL
Sequence of Peptidyl-prolyl cis-trans isomerase NIMA-interacting 1 (Homo sapiens) (Q13526 whole entry, looked up): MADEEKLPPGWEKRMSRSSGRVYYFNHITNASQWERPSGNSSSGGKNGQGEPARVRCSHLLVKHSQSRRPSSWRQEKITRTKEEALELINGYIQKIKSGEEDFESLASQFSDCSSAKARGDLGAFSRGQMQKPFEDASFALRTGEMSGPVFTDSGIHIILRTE
Sequence of Ubiquitin carboxyl-terminal hydrolase 1 (Homo sapiens) (O94782 whole entry, looked up): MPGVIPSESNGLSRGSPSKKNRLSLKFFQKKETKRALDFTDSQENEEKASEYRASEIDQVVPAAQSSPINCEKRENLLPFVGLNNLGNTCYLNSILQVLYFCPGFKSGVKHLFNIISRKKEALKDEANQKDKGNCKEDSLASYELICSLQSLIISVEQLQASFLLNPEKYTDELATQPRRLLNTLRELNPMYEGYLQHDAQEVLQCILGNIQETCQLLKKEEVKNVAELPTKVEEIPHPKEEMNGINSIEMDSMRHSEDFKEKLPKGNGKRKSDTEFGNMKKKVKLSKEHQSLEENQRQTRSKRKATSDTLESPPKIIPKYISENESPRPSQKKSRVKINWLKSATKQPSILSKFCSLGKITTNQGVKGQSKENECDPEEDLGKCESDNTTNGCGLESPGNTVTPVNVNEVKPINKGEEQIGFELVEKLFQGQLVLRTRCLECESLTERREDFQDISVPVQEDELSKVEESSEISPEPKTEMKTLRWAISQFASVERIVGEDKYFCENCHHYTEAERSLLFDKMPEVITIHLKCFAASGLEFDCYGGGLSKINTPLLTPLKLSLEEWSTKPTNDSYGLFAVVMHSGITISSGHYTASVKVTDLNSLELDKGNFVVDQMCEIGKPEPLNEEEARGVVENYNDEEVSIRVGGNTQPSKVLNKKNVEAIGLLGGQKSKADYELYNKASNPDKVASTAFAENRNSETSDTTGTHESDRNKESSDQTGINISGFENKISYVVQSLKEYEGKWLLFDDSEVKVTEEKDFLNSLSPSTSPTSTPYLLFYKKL
Sequence of ATPase family AAA domain-containing protein 5 (Homo sapiens) (Q96QE3 whole entry, looked up, the tested form may be a part): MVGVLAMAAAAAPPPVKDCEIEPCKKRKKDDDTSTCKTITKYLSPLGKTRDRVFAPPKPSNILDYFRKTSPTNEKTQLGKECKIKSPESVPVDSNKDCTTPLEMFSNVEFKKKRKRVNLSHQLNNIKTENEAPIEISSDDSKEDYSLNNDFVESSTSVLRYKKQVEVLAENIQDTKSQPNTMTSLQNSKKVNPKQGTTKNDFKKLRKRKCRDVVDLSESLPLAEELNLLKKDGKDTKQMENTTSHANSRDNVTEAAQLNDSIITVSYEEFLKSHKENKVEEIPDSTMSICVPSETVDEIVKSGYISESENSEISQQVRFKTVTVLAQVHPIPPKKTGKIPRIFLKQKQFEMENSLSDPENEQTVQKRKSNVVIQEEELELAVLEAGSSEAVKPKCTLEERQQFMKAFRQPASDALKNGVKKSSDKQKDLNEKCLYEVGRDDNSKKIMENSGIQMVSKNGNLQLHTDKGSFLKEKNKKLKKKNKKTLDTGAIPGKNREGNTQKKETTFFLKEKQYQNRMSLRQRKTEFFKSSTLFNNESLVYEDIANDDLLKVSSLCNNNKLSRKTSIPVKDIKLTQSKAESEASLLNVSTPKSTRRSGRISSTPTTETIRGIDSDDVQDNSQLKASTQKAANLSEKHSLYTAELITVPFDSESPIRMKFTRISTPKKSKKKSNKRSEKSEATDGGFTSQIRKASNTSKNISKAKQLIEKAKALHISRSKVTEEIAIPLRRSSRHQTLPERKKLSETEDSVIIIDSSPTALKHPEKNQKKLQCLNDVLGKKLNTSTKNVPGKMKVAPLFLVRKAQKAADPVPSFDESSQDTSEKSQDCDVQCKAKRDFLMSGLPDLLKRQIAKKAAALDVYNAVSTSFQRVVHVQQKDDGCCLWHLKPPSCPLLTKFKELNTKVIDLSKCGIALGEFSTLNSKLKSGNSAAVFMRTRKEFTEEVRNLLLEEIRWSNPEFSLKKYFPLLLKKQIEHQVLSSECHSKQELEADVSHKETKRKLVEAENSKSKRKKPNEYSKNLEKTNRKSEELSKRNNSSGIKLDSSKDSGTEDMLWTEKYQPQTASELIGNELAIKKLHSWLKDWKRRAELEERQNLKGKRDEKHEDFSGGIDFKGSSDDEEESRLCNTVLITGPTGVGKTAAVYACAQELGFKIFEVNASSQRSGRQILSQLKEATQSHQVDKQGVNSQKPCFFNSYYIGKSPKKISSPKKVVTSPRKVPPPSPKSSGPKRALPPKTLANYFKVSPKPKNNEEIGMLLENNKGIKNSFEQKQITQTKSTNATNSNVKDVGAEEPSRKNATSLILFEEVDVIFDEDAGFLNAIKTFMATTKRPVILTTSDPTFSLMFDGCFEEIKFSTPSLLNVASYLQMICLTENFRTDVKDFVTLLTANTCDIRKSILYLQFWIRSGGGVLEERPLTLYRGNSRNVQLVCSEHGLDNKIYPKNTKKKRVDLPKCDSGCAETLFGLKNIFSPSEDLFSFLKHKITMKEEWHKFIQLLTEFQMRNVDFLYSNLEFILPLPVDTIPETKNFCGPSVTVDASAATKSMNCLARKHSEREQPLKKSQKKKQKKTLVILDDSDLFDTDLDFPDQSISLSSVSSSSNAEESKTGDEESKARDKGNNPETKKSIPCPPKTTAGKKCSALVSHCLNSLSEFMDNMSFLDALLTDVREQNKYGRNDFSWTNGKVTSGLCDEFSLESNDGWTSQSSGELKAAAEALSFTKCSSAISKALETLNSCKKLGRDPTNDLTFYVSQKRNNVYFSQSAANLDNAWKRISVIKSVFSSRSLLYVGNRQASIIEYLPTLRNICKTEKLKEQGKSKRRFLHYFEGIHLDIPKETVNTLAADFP
Sequence of ATP-dependent 6-phosphofructokinase (Trypanosoma brucei brucei) (O15648 whole entry, looked up): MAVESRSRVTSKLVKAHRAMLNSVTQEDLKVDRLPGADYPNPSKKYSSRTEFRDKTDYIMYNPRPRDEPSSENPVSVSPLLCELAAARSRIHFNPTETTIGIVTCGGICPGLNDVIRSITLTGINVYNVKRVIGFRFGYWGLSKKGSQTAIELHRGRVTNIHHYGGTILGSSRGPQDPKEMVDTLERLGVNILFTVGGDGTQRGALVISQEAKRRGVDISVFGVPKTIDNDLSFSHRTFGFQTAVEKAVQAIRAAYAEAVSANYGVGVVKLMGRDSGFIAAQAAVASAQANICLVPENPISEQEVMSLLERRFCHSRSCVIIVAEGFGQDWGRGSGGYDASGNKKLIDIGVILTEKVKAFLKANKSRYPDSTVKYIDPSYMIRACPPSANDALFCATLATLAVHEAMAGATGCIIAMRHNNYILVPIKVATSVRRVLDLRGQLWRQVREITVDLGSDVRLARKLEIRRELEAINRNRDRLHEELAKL
Sequence of Estrogen receptor (Homo sapiens) (P03372 whole entry, looked up): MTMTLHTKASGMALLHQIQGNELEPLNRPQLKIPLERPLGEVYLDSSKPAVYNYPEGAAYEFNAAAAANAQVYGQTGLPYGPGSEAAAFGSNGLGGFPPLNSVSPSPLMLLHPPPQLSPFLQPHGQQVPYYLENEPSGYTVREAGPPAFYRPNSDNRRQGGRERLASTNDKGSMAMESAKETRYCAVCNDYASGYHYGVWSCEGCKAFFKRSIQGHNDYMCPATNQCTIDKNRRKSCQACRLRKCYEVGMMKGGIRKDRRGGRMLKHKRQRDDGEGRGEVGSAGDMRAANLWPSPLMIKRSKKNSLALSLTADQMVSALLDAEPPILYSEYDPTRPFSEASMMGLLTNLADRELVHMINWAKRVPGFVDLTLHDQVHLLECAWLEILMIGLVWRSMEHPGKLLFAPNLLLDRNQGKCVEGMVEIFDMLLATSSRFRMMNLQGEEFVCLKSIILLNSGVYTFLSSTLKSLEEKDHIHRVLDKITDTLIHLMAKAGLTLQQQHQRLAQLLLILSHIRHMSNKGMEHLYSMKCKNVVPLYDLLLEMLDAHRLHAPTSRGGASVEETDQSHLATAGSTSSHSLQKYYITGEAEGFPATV

Consider `NC1=NCC2c3ccccc3Cc3ccccc3N12` (centres undefined), for which the call in [1], in assay [4], in [5], in assay [6] and in [7] was inactive. Further, the Potency entry in assay [2], in [3], in assay [8], in [9] and in [10] was “inactive” throughout. In addition, the viability change in assay [3] came out at 6.37%.

Take `CCO/C([O-])=N/c1c[n+](N2CCOCC2)no1`: the call in assay [1], in [4], in assay [12], in [13], in assay [5] and in assay [6] was inactive. For the same molecule, in [7], the molecule was classed as inactive. The Potency result in assay [2], in [11], in assay [8] and in [9] was “inactive” in each case.

Consider `CC(=O)OC(C)C[N+](C)(C)C` (centres undefined), for which the Potency entry in assay [2], in assay [11], in [3], in assay [8] and in [9] was “inactive” throughout. The viability change in assay [3] turned out to be 2.56%. For the same molecule, the result in assay [4], in [12], in assay [13], in [5], in [6] and in assay [7] was inactive.

For the molecule `O=c1[nH]c(=O)n([C@H]2C[C@H](O)[C@@H](CO)O2)cc1Br`, the molecule was classed as inactive in [1], in assay [4], in assay [12], in [13], in assay [5] and in [7]. Also, the molecule was called inactive in assay [14], in [15] and in [17]. Besides, the Potency entry in assay [11], in assay [3], in assay [8], in assay [9] and in assay [16] was “inactive” each time. The viability change in assay [3] came to 1.73%.

For the molecule `CC(=O)Nc1nnc(S(N)(=O)=O)s1`, the Potency entry in assay [2], in assay [11], in assay [3], in [8], in assay [9] and in assay [10] was “inactive” throughout. In assay [16], the Potency entry is “inactive”. The activation in assay [18] was 1.38% (inactive). Further, in assay [3], the viability change was determined as 3.35%. In addition, the molecule was called inactive in [4], in [12], in assay [13], in [5], in assay [6] and in assay [7]. Further, in [15], the molecule was classed as inactive.

As to `CCCN1C[C@H](CSC)C[C@@H]2c3cccc4[nH]cc(c34)C[C@H]21`, the Potency result in assay [2], in assay [11], in assay [3], in [8], in [9] and in assay [10] was “inactive” throughout. Further, the activation in assay [18] was 1.44% (inactive). In addition, the viability change in assay [3] was found to be 2.56%. For the same molecule, the call in [4], in assay [12], in [13], in assay [5], in [6] and in assay [7] was inactive. Moreover, in assay [14], the molecule was classed as inactive.

With `CCCCOCCOCCOCc1cc2c(cc1CCC)OCO2`, the molecule was classed as inactive in [1], in assay [20] and in [17]. Besides, the Potency result in [8] is “inactive”. Moreover, the activation in [19] was 19.3% (inactive) and -3.12% (inactive).

Turning to `COC(=O)C1=C(C)NC(C)=C(C(=O)OCCN(C)Cc2ccccc2)C1c1cccc([N+](=O)[O-])c1` (centres undefined), the Potency entry in [2] was “inactive”. Also, the values for the Potency in [11], in assay [9] and in assay [10] were 16.4 µM (active), 20 µM (active) and 35.5 µM (active), respectively. In addition, the activation in [18] was -4.56% (inactive). Moreover, the outcome in assay [12], in assay [6] and in assay [7] was inactive.

In the case of `CCc1cccc(N(C)C(N)=Nc2cccc3ccccc23)c1`, the molecule was classed as inactive in [1], in [12], in assay [5], in assay [6] and in assay [7]. Besides, the Potency entry in assay [2] and in assay [8] was “inactive” throughout.

For the molecule `CO[C@@]1(NC(=O)CSCC#N)C(=O)N2C(C(=O)O)=C(CSc3nnnn3C)CS[C@@H]21`, the Potency result in assay [2], in assay [11], in [8] and in [9] was “inactive” each time. Moreover, in assay [18], the activation was 1.44% (inactive). Further, the outcome in [12], in [13] and in assay [7] was inactive.

`COc1ccc(CCN(C)CCCC(C#N)(c2cc(OC)c(OC)c(OC)c2)C(C)C)cc1OC` (centres undefined): the Potency entry in [2], in assay [11], in assay [3] and in [8] was “inactive” each time. Moreover, the viability change in assay [3] is -13.6%. The molecule was called inactive in assay [4], in assay [12], in assay [13], in assay [5], in assay [6] and in [7].
